Laboratory results taken from PubChem BioAssay (NCI).
Compounds without any hit were thinned out: in the full panel of roughly 83,000, 20% have a hit.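 Testing used 96-well plates and a 48-hour single-concentration exposure. Example: -40 means 40% of the starting cells died.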 A number with no mark means an inactive call. Active and inactive are the calls of the source. The calls were made as follows: active = growth percent below 10; inactive = the rest.

Test system: SF-268 CNS
Experiment: NCI-60 one-dose screen, 48 h (100 = growth as untreated, 0 = no growth, -100 = all killed)
Conditions: 10 µM unless noted

SMILES | growth
O=C1CC(c2ccc(O)c(O)c2)Oc2cc(O)c([C@@H]3O[C@H](CO)[C@@H](O)[C@H](O)[C@H]3O)c(O)c21 (stereo partly drawn) | 102%
O=C(NCc1ccccc1)c1ccc2c(c1)NC(=O)[C@@H]1CCCN21 | 95.6%
CCc1ccc(OCc2ccccc2C(=O)Nc2ccc3nc(C)cc(N)c3c2)cc1 | -82.5% (active)
CSc1cccc(NC(=O)Nc2nc3c(C)cccc3s2)c1 | 104%
COC(=O)[C@]1(C)CCC[C@]2(C)[C@H]3C[C@H]4C(C(C)C)=C[C@]3(CC[C@H]21)[C@@H]1C(=O)N(CCC#N)C(=O)[C@@H]14 | 89.4%
CC1=C(CCCOC(=O)NCCCl)C2=C(C)C3(CC3)[C@@](C)(O)C(=O)C2=C1 | 14.1%
COc1ccc2[nH]c(-c3ccccc3)c(C=C(C#N)C#N)c2c1 | 49.1%
Cc1nn(-c2ccc(-c3ccc(OC(F)(F)F)cc3)cc2)c2nc(-c3ccccc3)nc(N)c12 | 97.2%
O=S(=O)(O)c1ccc(N=NSc2ccc3ccccc3c2)cc1 | 98.8%
O=c1c2ccccc2n(CC(O)CN2CCCC2)c2c(Br)cccc12 (stereo not drawn) | 94.8%
CS(=O)(=O)O[C@@H]1C(=O)N(c2cc3c4ccccc4ccc3c3ccccc23)[C@H]1c1ccc(F)cn1 | 43.4%
CC(C)(C)c1nn(-c2ccccc2)c2c1COCN2Cc1ccc(Cl)cc1 | 103%
Cc1cc(NC(=O)CNc2nc(Oc3ccc(F)cc3)nc(-c3ccc(F)cc3)n2)ccc1Cl | 100%
CC(=O)c1cc2c(N)c(C(=O)Nc3ccccn3)sc2nc1C | 93%
CCOC(=O)c1sc(/N=C2\NC(=O)/C(=C/c3ccc(N4CCN(C)CC4)cc3)S2)nc1C | 97.3%
O=C(/C(=C/c1ccc([N+](=O)[O-])cc1)SCc1ccc(F)cc1)c1ccc(Cl)cc1 | 75.6%
Cc1cnc(-c2ccc(-c3ccc(NC(=O)Nc4c(F)cc(F)cc4F)cc3F)c3c2C(=O)NC3)[nH]1 | 39.2%
COc1ccc(Nc2cc(NC(=O)CNc3cc(OC)c(Cl)c(OC)c3Cl)ncn2)cc1 | 78.3%
Nc1n[nH]c2cccc(C#Cc3cccc(NC(=O)c4cc(N5CCOCC5)cc(C(F)(F)F)c4)c3)c12 | 55.8%

SMILES | growth
CC(C)(C)CC(C)(C)Cc1ccc(OCCOCC[N+](C)(C)Cc2ccccc2)cc1 | 20.7%
CCOCc1cc(C(C)(C)C)ccc1O | 105%
C=C1C(=O)O[C@H]2[C@H]1CC/C(COC(=O)Nc1nc3ccccc3[nH]1)=C\CC[C@@]1(C)O[C@@H]21 | 94.3%
C=C(C)[C@@H]1CC[C@]2(C(=O)n3ccnc3)CC[C@]3(C)[C@H](CC[C@@H]4[C@@]5(C)CCCNC(C)(C)[C@@H]5CC[C@]43C)[C@@H]12 | 59.4%
C=C(C)[C@@H]1CC[C@]2(C(=O)O)CC[C@]3(C)[C@H](CC[C@@H]4[C@@]5(C)C[C@@H](CC#Cc6ccccc6C)C(=O)C(C)(C)[C@@H]5CC[C@]43C)[C@@H]12 | 48.4%
Clc1ccc2c(NCCCNC3CCCCC3)ccnc2c1 | 103%
CN(C)C(CNc1oc(-c2cccc3ccccc23)nc1C#N)c1ccco1 (stereo not drawn) | 91.4%
c1cc(CNC23CC4CC(CC(C4)C2)C3)cc(C[N+](Cc2cccc(CNC34CC5CC(CC(C5)C3)C4)c2)(Cc2cccc(CNC34CC5CC(CC(C5)C3)C4)c2)Cc2cccc(CNC34CC5CC(CC(C5)C3)C4)c2)c1 (stereo not drawn) | 26.9% [42 µM]
O=C1CCc2ccccc2N1 | 97.4%
Cc1cnc(SCc2ccc(Cl)cc2Cl)nc1Nc1ccc(Cl)c(Cl)c1 | 90.5%
COc1cc(C2=NN(C(C)=O)C(c3cccc(Nc4ccnc5cc(C(F)(F)F)ccc45)c3)C2)cc(OC)c1OC (stereo not drawn) | 52.6%
CCOC(=O)c1c(-c2ccc(O)cc2)c(C#N)c2c(C#N)c(N)nn2c1N | 71.8%
CN(C)CCCn1c2c(c3cc(-c4ccco4)ccc3c1=O)C(=O)c1ccccc1-2 | 72.3%
Nc1cc(N)c(S(=O)(=O)O)cc1N=Nc1cc([N+](=O)[O-])ccc1O | 102%
COc1cc(/C=N/Nc2nc(-c3ccc(F)cc3)c(C#N)c(N3CCOCC3)n2)ccc1O | 99.8%
COc1cc(-c2csc(NC(=O)Nc3ccc(Cl)cc3)n2)cc(OC)c1OC | 51.2%
N#CCNc1ccc(C(=O)O)cc1 | 105%
CCOC(=O)c1ccc(Nc2ncnc3ccc(NC(=O)c4ccccc4)cc23)cc1 | 91.3%
COC(=O)/C=C/c1cc(OC(C)=O)c2c(c1)C(C(=O)OC)C(c1ccc(OC(C)=O)c(OC(C)=O)c1)O2 (stereo not drawn) | 39.6%
